The results in this text go back to PubChem BioAssay (NCI).

Common to all, as to experiment: NCI-60 one-dose screen, 48 h (100 = growth as untreated, 0 = no growth, -100 = all killed)
Common to all, as to details: 10 µM unless noted

Experiment [1] concerns DU-145 prostate.
The subject of experiment [2] is K-562 leukemia.
In experiment [3] the test system is MALME-3M melanoma.
The subject of experiment [4] is MDA-MB-231 breast.
Experiment [5] has as its system RXF 393 renal.
The subject of experiment [6] is SF-268 CNS.
The test system of experiment [7] is SF-295 CNS.
For experiment [8], the system named is SF-539 CNS.
In experiment [9] the test system is UACC-257 melanoma.
For experiment [10], the system named is M14 melanoma.
The subject of experiment [11] is HCT-15 colon.
The test system of experiment [12] is HT29 colon.
Experiment [13] has as its system SNB-75 CNS.
In experiment [14] the test system is SNB-19 CNS.
Experiment [15] relates to U251 CNS.
The test system of experiment [16] is PC-3 prostate.
Experiment [17] deals with SK-MEL-5 melanoma.
The subject of experiment [18] is UACC-62 melanoma.
In experiment [19] the test system is LOX IMVI melanoma.
For experiment [20], the system named is SK-MEL-28 melanoma.

This is part of a sample that, as a whole, favours compounds with a hit. Of some 83,000 tested, about 20% had one in any assay.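 Growth was measured after 48 h exposure to one concentration of compound in 96-well plates. Values under 10 count as active.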 Unmarked numbers belong to inactive results. The source made the active and inactive calls.

For the molecule `NS(=O)(=O)c1ccc(-n2nc(C(=O)N/N=C\c3ccc(F)cc3)cc2-c2ccc(Cl)cc2)cc1`, the growth was 104% in experiment [1]; 87.9% in experiment [2]; 89.9% in experiment [3]; 74% in experiment [4]; 89.5% in experiment [5]; 88.3% in experiment [6]. Further, the growth in experiment [7] is 97%; in experiment [8] it was 88.1%; in experiment [9], 101%; in experiment [10], -85.9% (active); in experiment [11], 98.4%; in experiment [12], 118%. Also, the growth in experiment [13] is 57.1%; in [14] it was 85.5%; in experiment [15], 93.3%; in [16] it was 81.9%; in [17], 93.5%; in experiment [18], 81.8%. Further, the growth in experiment [19] is 90.9%; in [20], 98.8%.

Regarding `O=C1CCc2c(sc3[nH]c(=S)n(-c4ccc(OC(F)(F)F)cc4)c(=O)c23)C1`, the growth in [1] was 81.2%; in experiment [2], 18%; in experiment [3] it was 68%; in experiment [4] it was 61.4%; in experiment [5], 37.3%; in [6], 25.6%. In addition, the growth was 17.2% in [7]; 19% in experiment [8]; 85.9% in experiment [9]; 59.6% in experiment [10]; 40.4% in experiment [11]; 104% in experiment [12]. The growth in experiment [13] was 27.4%; in experiment [14], 17.1%; in [15] it was 21.6%; in [16], 16.1%; in experiment [17], 22.6%; in [18], 10.8%. For the same molecule, the growth in [19] is 20.6%; in [20] it was 43.2%.

Turning to `COC(=O)c1ccc(C2Nc3ccc(S(=O)(=O)Nc4ccc(C)c(C)c4)cc3C3OCCC23)cc1` (stereo not given), the growth was 100% in experiment [1]; 40.8% in experiment [2]; 77.4% in experiment [3]; 83.9% in experiment [4]; 101% in [5]; 78% in experiment [6]. Further, the growth in [7] was 77.4%; in experiment [8] it was 96.2%; in [9] it was 79.6%; in [10] it was 94.1%; in [11], 71.2%; in [12], 83.7%. Moreover, the growth in experiment [13] is 79.1%; in [14], 78.2%; in experiment [15], 71.5%; in [16], 82.4%; in experiment [17], 58%; in [18], 65.3%. Also, the growth is 93% in [19] and 99.5% in experiment [20].

As for `CCC(CO)Nc1nc2ccc(Cl)cc2c2ccccc12` (stereo not given), the growth in [1] is 84.9%; in experiment [2], 38.2%; in [3], 85.8%; in [4] it was 55.7%; in experiment [5], 4.53% (active); in experiment [6], 70.7%. For the same molecule, the growth is 74.8% in [7]; 55.8% in [8]; 97.5% in [9]; 84.8% in [10]; 57.1% in [11]; 30.1% in [12]. Also, the growth is 18.8% in [13]; 53.8% in experiment [14]; 51.3% in [15]; 59.5% in [16]; 68.4% in [17]; 60.4% in [18]. The growth in experiment [19] was 67.2%; in experiment [20] it was 90.8%.

Take `CCOC(=O)c1c(-c2ccc(Cl)cc2)c(C#N)c(=O)n(-c2ccccc2CC)c1N`: the growth is 93.5% in experiment [1]; 77.6% in experiment [2]; 100% in experiment [3]; 90.8% in [4]; 111% in experiment [5]; 86.8% in experiment [6]. Besides, the growth in [7] is 74.3%; in [8] it was 100%; in experiment [9], 113%; in experiment [10], 105%; in experiment [11], 89.7%; in experiment [12], 110%. Also, the growth in [13] is 89.8%; in experiment [14], 120%; in experiment [15], 90%; in [16] it was 77.5%; in experiment [17] it was 85.1%; in [18], 68.8%. Besides, the growth is 95% in experiment [19] and 99.3% in experiment [20].

For `COc1cc2ncn3c(=O)c4c5c(sc4nc3c2cc1OC)CCCC5`, the growth is 105% in [1]; 146% in experiment [2]; 89.8% in [3]; 90.6% in [4]; 105% in experiment [5]; 94.3% in experiment [6]. Also, the growth in experiment [7] was 101%; in experiment [8], 99.2%; in experiment [9], 119%; in experiment [10], 91.2%; in experiment [11], 99.9%; in experiment [12] it was 91.8%. Further, the growth is 85.1% in experiment [13]; 93.2% in experiment [14]; 98.7% in experiment [15]; 87.6% in experiment [16]; 102% in [17]; 93.4% in experiment [18]. In addition, the growth in experiment [19] was 98.6%; in [20], 106%.

Turning to `COC1=C(OC)C(=O)C(OC)=C(OC)C1=O`, the growth was 101% in [1]; 87.2% in experiment [2]; 101% in experiment [3]; 46.3% in experiment [4]; 95% in [5]; 94.4% in experiment [6]. Besides, the growth in [7] was 97.7%; in experiment [8], 114%; in experiment [9], 107%; in experiment [10] it was 105%; in experiment [11] it was 108%; in experiment [12], 104%. Also, the growth in experiment [13] was 106%; in experiment [14] it was 99%; in [15], 105%; in experiment [16], 95.5%; in [17], 105%; in [18], 102%. Besides, the growth in experiment [19] is 90.7%; in experiment [20] it was 105%.

Consider `Cc1cccc(Cc2cnc(NC(=O)c3ccc4nnsc4c3)s2)c1`, for which the growth is 74% in [1]; 39.4% in experiment [2]; 95.3% in experiment [3]; 111% in [4]; 97.5% in experiment [5]; 89.9% in [6]. Further, the growth in [7] is 93.7%; in [8], 91%; in [9] it was 95.4%; in [10], 64.6%; in experiment [11] it was 68.6%; in experiment [12] it was 82.8%. The growth in experiment [13] is 105%; in experiment [14] it was 96.1%; in [15], 88.7%; in experiment [16], 66.1%; in experiment [17], 97.3%; in experiment [18], 35.3%. The growth is 34.6% in experiment [19] and 103% in [20].
